Sampled rows, rich in hits. Any-hit rate of the full collection: about 3.1%.
Beta apoptosis – beta cell apoptosis inhibition; AID 435005; hit rate 0.8% among 300,000; INS-1E cytokine-induced death, ATP luminescence, 48 h; percent of positive-control rescue, neutral wells zero; protection from apoptosis, % (test concentration not listed);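 active = Every replicate reaches about 75%, or at least half do and their mean reaches it too, limit read from the data; inconclusive = At least half of replicates reach the limit but their mean does not; inactive = Under half of replicates reach the limit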;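 note: higher means more ATP so stronger rescue from cytokine killing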
PP1 counter – PP1-alpha (human) inhibition in PP5 counter-screen; P62136; purified PP1alpha, OMFP fluorescence; inhibition, % at 6.7 µM; hit rate 0.9% among 320,000;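 active = inhibition above the mean inhibition of all tested compounds plus 3 SD, computed separately for each screening campaign, cut at about 15% in these data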
Target sequence (P62136 whole entry, looked up): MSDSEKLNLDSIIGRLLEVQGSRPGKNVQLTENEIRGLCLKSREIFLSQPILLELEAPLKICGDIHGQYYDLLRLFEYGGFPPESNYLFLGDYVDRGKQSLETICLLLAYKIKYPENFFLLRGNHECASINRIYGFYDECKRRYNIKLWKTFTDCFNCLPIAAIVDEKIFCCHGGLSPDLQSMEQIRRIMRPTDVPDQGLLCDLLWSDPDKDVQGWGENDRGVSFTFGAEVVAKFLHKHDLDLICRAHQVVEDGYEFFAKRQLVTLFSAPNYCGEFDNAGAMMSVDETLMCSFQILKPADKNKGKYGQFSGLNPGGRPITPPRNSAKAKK
PP5 inh – inhibitors of human protein phosphatase 5 (PP5); P53041; purified PP5c, OMFP substrate fluorescence; inhibition, % at 6.7 µM; hit rate 0.18% among 320,000; AID 1987;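 active = inhibition above the campaign's mean inhibition across all tested compounds plus 3 SD, cut at about 9.5% in these data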
CSC inhib – cancer stem cell inhibition; hit rate 1.1% among 300,000; inhibition, % at 7.5 µM; cancer stem cell-like cells viability, luminescence; in the data active = inhibition above about 75%; inconclusive = no clear call, values can overlap the other calls; tested in HMLE shEcad cells
SKKanGAS inh – inhibitors of SKKanGAS S. pyogenes growth in kanamycin (SK-promoter or general growth effect); BacTiter-Glo, 6 h; inhibition, % at 7.5 µM; hit rate 1.3% among 300,000; AID 1662;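 active = mean replicate score, as percent of positive control median, at least 50; inconclusive = mean below 50 but one replicate at or above 50; inactive = mean and every replicate below 50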;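 note: strain carries kanamycin resistance gene driven by streptokinase promoter and grows in 40 µg/ml kanamycin; loss of luminescence reflects streptokinase promoter inhibition or plain growth inhibition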
Hits are given with their value; – = inactive; ? = inconclusive; · = no result given; + = active, no number.

SMILES | Beta apoptosis | PP1 counter | PP5 inh | CSC inhib | SKKanGAS inh
COc1ccc(-n2c(-c3ccc(Br)cc3)c[n+]3c2CCc2ccccc2-3)cc1 | 104 | – | – | – | –
Cc1nn(C2CCS(=O)(=O)C2)c(Cl)c1/C=C/C(=O)OCC(N)=O (stereo not given) | – | – | – | – | –
COc1cc2c(-c3ccccc3)c(C)oc2cc1/C=N/NC(N)=S | – | – | – | – | –
CC[C@@H](C)[C@H](NC(=O)OC(C)(C)C)c1nnc(S(=O)(=O)Cc2cc(C)ccc2C)o1 | – | – | – | – | 51.7
C#CCOCCOCCOCCNc1nc(N2CCN(C(=O)[C@H]([C@@H](C)CC)n3cc(CCCCN)nn3)CC2)nc(N2CCN(C(=O)[C@H](CCCCN)n3cc(CC(C)O)nn3)CC2)n1 (stereo not given in full) | – | – | – | – | ·
CC(=O)Nc1ccc(Cl)cc1C1COC(=O)C1=N (stereo not given) | – | – | – | – | –
Cc1cccc(CS(=O)(=O)c2ncc(Cl)c(C(=O)NCc3ccc4c(c3)OCO4)n2)c1 | – | – | – | – | –
CCOC(=O)c1c(NC(=O)COC(=O)c2ccc(C)s2)sc2c1CC(C)(C)NC2(C)C | – | – | – | – | 63
O=C1NC(=S)S/C1=C\c1ccc(SCc2ccccc2)o1 | – | – | – | 76 | ·
Cc1ccc(C)c(C(=O)COC(=O)c2cc([N+](=O)[O-])ccc2NCCO)c1 | – | – | – | – | –
CCOc1ccc(-n2c(C)nc3c(cnn3-c3ccc(Cl)cc3)c2=O)cc1 | · | · | · | · | –
O=C(CC1C(=O)NCCN1Cc1ccc(F)cc1)NCCCn1cccn1 (stereo not given) | – | – | – | – | –
C/C(N)=C(/C#N)C(=O)CSc1nc2ccccc2c(=O)n1Cc1ccc(F)cc1 | – | – | – | – | –
c1ccc(CSC2=NNC(c3ccccn3)S2)cc1 (stereo not given) | – | – | – | 125 | 83
O=C(NC(=O)N1CCCCCC1)c1ccc(Cl)cc1 | – | – | – | – | –
Cn1cccc1-c1cc(C(=O)N/N=C/c2cccc(O)c2)[nH]n1 | – | – | – | – | –
CCOC(=O)c1c(NS(=O)(=O)c2ccc(Br)cc2)sc2c1CCC2 | – | – | – | – | 79
COc1ccc(Cn2c(O)c(C=Nc3ccc(O)cc3)c3ccccc3c2=O)cc1 | – | – | – | – | –
CC(NC(=O)c1cn(C)c2ccc(S(=O)(=O)N3CCCC3)cc2c1=O)c1ccccc1 (stereo not given) | – | – | – | – | –
C(#Cc1ccccc1)C[N+]1(CC#Cc2ccccc2)CCCCC1 | · | – | – | – | –
CCOC(=O)c1c(NC(=O)c2ccc(C)cc2)sc2c1CC(C)(C)OC2 | · | – | – | – | –
CC(C)CN(C(=O)COC(=O)C12CC3CC(CC(C3)C1)C2)c1c(N)n(Cc2ccccc2)c(=O)[nH]c1=O | 99 | – | – | – | –
O=C(CSC1=NNC(c2ccccn2)S1)Nc1ccc(C(F)(F)F)cc1 (stereo not given) | – | – | – | 93 | –
O=C(NCCCn1ccnc1)c1ccc(F)cc1 | · | – | – | – | –
O=C(CCS(=O)(=O)c1ccccc1)N(CCCN1CCOCC1)c1nc2ccc(F)cc2s1 | – | – | – | – | –
SMILES | Beta apoptosis | PP1 counter | PP5 inh | CSC inhib | SKKanGAS inh
CCc1cc2c(COC(=O)c3cc(S(=O)(=O)N4CCOCC4)ccc3F)cc(=O)oc2cc1O | – | – | – | – | ·
CCCCCn1c(SCCc2ccccc2)nc2c1c(=O)[nH]c(=O)n2C | · | – | – | – | –
CC(C)OC(=O)C(C#N)c1nc2ccccc2nc1N1CCCC1 (stereo not given) | – | – | – | – | –
O=C(Nc1ccc2c(c1)OCO2)c1cc(C2CC2)on1 | – | – | – | 98.1 | –
c1ccc(C2C/C(=N\N3CCOCC3)c3ccccc3O2)cc1 (stereo not given) | – | – | – | – | –
COc1ccccc1NC(=O)Nc1nn(C)c2cccc(OC)c12 | · | – | – | – | –
Cc1cccc(N(Cc2ccccc2)C(=O)Cc2ccc(S(=O)(=O)N3CCOCC3)s2)c1 | – | 17 | – | – | –
COc1ccccc1-n1c(-c2ccccc2)c[n+]2c1CCc1ccccc1-2 | 101 | – | – | – | –
O=C(CN1C(=O)c2cccnc2Oc2ccc(Cl)cc21)NCCC1=CCCCC1 | – | – | – | – | –
N=c1c2c(n(Cc3cccc(Cl)c3)c3c1CCC3)CCCC2 | 94 | – | – | – | –
Cc1ccccc1Nc1c(-c2ccc(N3CCOCC3)cc2)nc2ncccn12 | – | – | – | – | –
Cc1ccc(NC(=S)NC2CCSc3ccccc32)cc1C (stereo not given) | – | – | – | – | 61
COCCN(CCOC)S(=O)(=O)c1ccc(C(=O)Nc2nnc(C)o2)cc1 | – | – | – | – | –
O=C(C[C@H]1C/C=C\C[C@@H](Cc2ccc(F)cc2)C(=O)OC[C@H]2CCCN2C1=O)NCCO | – | · | · | · | ·
C/C(=N\NC(=O)c1cc(Cl)ccc1O)c1ccc(Br)s1 | – | – | – | 103 | –
N#Cc1c(NC(=O)c2ccc(Cn3cc(Br)cn3)o2)sc2c1CCCCC2 | – | – | – | 106 | –
N=c1c2c(n(Cc3ccc(Cl)cc3)c3c1CCC3)CCC2 | – | – | – | · | –
Cc1ccc(CNC(=O)CCS(=O)(=O)c2ccc3c(c2)NC(=O)CS3)cc1 | – | – | – | – | –
Cc1cc(C)c2nc(NC(=O)c3ccc([N+](=O)[O-])o3)sc2c1 | · | – | – | – | –
COc1cc(CO)cc(-c2cc(CO)cc(OC)c2OC)c1OC | – | – | – | – | –
COc1cc(/C=N/NC(=O)c2cc(-c3c(C)nn(-c4ccccc4)c3C)n[nH]2)ccc1O | – | – | – | – | 87
O=c1[nH]cc(S(=O)(=O)N2CCN(c3cccc(C(F)(F)F)c3)CC2)c(=O)[nH]1 | · | 15.8 | – | – | –
CC(C)c1cccc(C(C)C)c1NC(=O)CN1CCCC1 | – | – | – | – | –
Cc1cc(-c2csc(N)n2)c(C)n1C | – | – | – | – | –
O=S(=O)(Nc1cccc(-c2ccc(N3CCCCCC3)nn2)c1)c1ccccc1Cl | – | 17 | – | – | –
SMILES | Beta apoptosis | PP1 counter | PP5 inh | CSC inhib | SKKanGAS inh
COc1ccc(CS(=O)(=O)/C(Cl)=C(/Cl)C(=O)Nc2ccc(OC)nc2)cc1 | – | – | – | 108.8 | –
N#CCC(=O)N/N=C\c1ccc(OC/C=C/c2ccccc2)cc1 | – | 17 | – | – | –
CN(CC(=O)Nc1sc2c(c1C#N)CCCCC2)Cc1nc2ccccc2c(=O)[nH]1 | – | 15.3 | – | · | –
COc1ccc(OC)c(-c2csc(NC(=O)c3ccc(F)cc3)n2)c1 | – | – | – | 86 | –
Cc1ccc(S(=O)(=O)N2c3ccccc3OCC2C(C)(C)C)cc1 (stereo not given) | · | – | – | – | 58
COc1ccc2nc(Nc3nc4cc5c(cc4s3)OCO5)sc2c1 | – | – | – | – | 84.2
Cc1ccccc1C(=O)NNC(=S)NC(=O)c1cccs1 | – | – | – | – | 69
